In all, about 33,000 sequences were measured (“E-score (-0.5 to 0.5)”: median about -0.032, highest 2% from about 0.36 on). The entries come from a sample that favours the highest values as a whole.
What follows are sequences tested against T1, Sko1 (UniProt Q02100) (assay: PBM E-score (8-mer binding enrichment) (E-score (-0.5 to 0.5)); higher = stronger / more preferred TF binding). Details: protein concentration: 200 nM; construct: GST-full length.
T1 sequence: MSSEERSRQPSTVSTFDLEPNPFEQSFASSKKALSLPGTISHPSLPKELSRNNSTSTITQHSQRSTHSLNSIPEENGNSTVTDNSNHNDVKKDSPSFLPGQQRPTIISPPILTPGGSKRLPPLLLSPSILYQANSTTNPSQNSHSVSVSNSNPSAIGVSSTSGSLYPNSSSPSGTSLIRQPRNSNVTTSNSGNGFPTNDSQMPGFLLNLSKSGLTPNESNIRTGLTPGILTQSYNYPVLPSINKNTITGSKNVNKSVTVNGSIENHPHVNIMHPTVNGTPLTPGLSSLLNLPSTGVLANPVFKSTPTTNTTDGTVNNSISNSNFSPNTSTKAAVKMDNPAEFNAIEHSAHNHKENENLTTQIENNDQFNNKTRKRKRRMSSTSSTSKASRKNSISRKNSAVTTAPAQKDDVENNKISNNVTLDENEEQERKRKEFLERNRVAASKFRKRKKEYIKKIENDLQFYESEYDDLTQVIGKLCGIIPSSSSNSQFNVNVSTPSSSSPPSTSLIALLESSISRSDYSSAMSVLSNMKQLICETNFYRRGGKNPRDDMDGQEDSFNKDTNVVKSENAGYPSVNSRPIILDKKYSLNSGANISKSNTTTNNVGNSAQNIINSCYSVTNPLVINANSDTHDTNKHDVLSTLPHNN
Summary of the method: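 Yeast transcription factors, full-length or as DNA-binding domains, were expressed with a GST tag using PURExpress in vitro transcription/translation. At about 100-200 nM they were applied to universal all-10-mer Agilent arrays, double-stranded by primer extension on fresh or once-stripped slides. Fluorescent anti-GST detected bound protein, and masliner normalised the scans. E-scores for ungapped eight-base words, pooled with reverse complements, came from the Universal PBM Analysis Suite.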

Sequence	PBM E-score
AGTAATAC	0.0785
GTGCGTCA	0.456
AAGGTTAA	0.06
GAACGTCA	0.456
ATGTACGA	0.143
AACCATAT	0.119
GTGCGTGA	0.274
ACCAGAGT	-0.256
AAGTACAT	0.237
CGTCAGTC	0.375
AGCGTAAA	0.189
GATCATAC	0.14
CCCGGGTC	-0.204
AACCGCAC	0.0215
CATTGACC	0.114
GGTCACAA	-0.151
AGCCCCCC	-0.355
CATAATAG	0.116
TCAAGTGA	0.087
AGACGTAC	0.395
GGACGTGA	0.181
AATGAGGT	0.324
ATTCCCGG	-0.0536
CGTAATTC	0.435
CCGTGCGC	-0.067

Sequence	PBM E-score
ACGTACGA	0.414
AGTTGAAT	0.135
AACGACGA	0.166
ACGGTCTG	-0.0646
TAGAGCCA	-0.278
GTCATAAA	0.364
ATATCAAC	0.141
GCGGCATA	0.0318
CGTGGCGA	0.0528
ACTTGAAA	0.0359
CTTATGAC	0.374
CCAAAACG	0.171
AGACGAAA	0.199
CTGTTAGA	-0.0627
CGTCAGGC	0.272
ATTCTATG	0.0207
CTACGCAG	0.274
CCGTCTGA	-0.224
CATGCGTC	0.161
CCGTCAAC	-0.0749
CCTTACCC	-0.149
CTATAGGA	0.0338
GGCGTGCA	-0.0639
ACGATTAC	0.369
GTAACGTA	0.421

Sequence	PBM E-score
CCTGGTAA	-0.124
AGTATTTA	0.164
AATTACAC	0.0946
CACGCACA	0.222
AGTCACTC	-0.0377
CCGTATAG	-0.115
CCGACTGA	-0.162
GGTCACTA	0.0129
GGAAGCTA	-0.135
ACTACGGG	-0.221
AACTTTAC	0.171
CCGTCACA	0.163
ATCTCTAC	0.106
CCATTACA	0.089
AAAGTAAC	0.0224
ACGTATAC	0.463
AGGCGTAA	0.206
GCGTAGAC	0.0511
CATTTAAA	0.178
GGACGACA	0.0412
CAATGACC	0.0293
AAGTATTG	0.15
AAACATCA	0.189
GACGTTTA	0.386
CGCTGACG	0.389

Sequence	PBM E-score
AGTGACCA	-0.178
AAGGATCG	0.0147
AGGGGAGC	-0.294
CTAACGGA	0.007
GTTTAAGA	-0.0752
GCGACGCA	0.128
AAATACGA	0.302
CCCGTCAA	-0.0876
GAAAAGGA	-0.0667
AGAAACTG	0.0191
ATTGCGCC	-0.0972
ACGTAGTA	0.446
AGAGCACC	-0.328
CGTCACTA	0.445
AATGACGC	0.478
CGTTACGA	0.349
ATACTTAG	-0.0209
AACGTGAC	0.277
AACGTATA	0.406
ATTATGAC	0.349
ACTACGCA	0.367
CACGTTGA	0.25
GACTTTTA	0.0964
AGACGCCA	0.0116
ACGTCCTC	0.206

Sequence	PBM E-score
AGAAGTGG	-0.19
CCATTACG	0.438
AGACGTTA	0.283
CGTCATAC	0.486
ATGTGAGC	-0.00412
ATACGGAA	0.141
AGTACGTA	0.474
AAGCTACG	0.251
ACGTATGG	0.441
ACCTGTCC	-0.267
AGGACGTG	0.153
ATAGCACG	-0.0293
AGTCAGAG	-0.142
GGTCAGAA	-0.206
ACGTCTGA	0.339
AAGCGGGT	-0.268
AGCACGAA	0.169
TTACAGAA	-0.0258
CCTATGCC	-0.3
CGGTGACC	-0.172
GTCTTTAA	0.178
ACACACGA	0.213
AGAACGGG	-0.124
ACCTTTCC	-0.271
TACACGAA	0.251

Sequence	PBM E-score
AATGCGTA	0.39
GACGTCTC	0.384
ACCGAGGC	-0.319
CTCCGTAC	-0.153
AAGACGCG	-0.115
CGCTAAAA	-0.102
CAGCGTCA	0.269
CTTACATC	0.202
GGTATTTA	0.0513
GCGTGTAC	0.227
CACCAATG	0.00918
AGCGTTAT	0.0494
ACGAAGGG	0.129
CTTCGTCC	-0.226
ACGGTTCA	-0.126
CTGTAATA	0.042
AGCTGATC	-0.0352
ACTGCGTA	0.343
CATACGTA	0.485
CAACAACC	-0.0035
ATAACGTG	0.377
ACTCCTAC	0.0364
AGAGAGGC	-0.353
ATCACGTC	0.42
AGATGACG	0.476

Sequence	PBM E-score
CCGTGTCG	-0.319
GCTAGAGA	-0.0277
AGTCAACA	0.0814
ACGTTTGG	0.296
AGTACGCG	0.236
ATCACGTG	0.411
CCTCATTA	0.131
GGTAACGA	0.0123
AACGAAAT	0.261
CTGCAATC	-0.0429
AAGACGTC	0.419
AGTCATCC	-0.0488
CACGTCCA	0.254
CCGTTTAA	-0.0451
AGTATTAA	0.261
ATGTGACC	-0.0234
AGGTATAG	-0.141
CTTGTGCA	-0.154
CCGTCAGA	-0.0558
GTTCGTTA	0.107
CCGTATGA	0.135
GCACGTCA	0.477
